CHT allo act – allosteric activators of human choline transporter CHT. CHT-expressing cells, membrane potential dye, choline EC20; stronger effect = higher value; LV-AA mutant CHT in HEK293 cells. hit rate 0.49% among 310,000. AID 488977. B-score at 10 µM. Q9GZV3;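 active means initial fluorescence not abnormally high and integrated response B-score, plate-corrected, over 3 SD above library mean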
Target sequence (Q9GZV3 whole entry, looked up): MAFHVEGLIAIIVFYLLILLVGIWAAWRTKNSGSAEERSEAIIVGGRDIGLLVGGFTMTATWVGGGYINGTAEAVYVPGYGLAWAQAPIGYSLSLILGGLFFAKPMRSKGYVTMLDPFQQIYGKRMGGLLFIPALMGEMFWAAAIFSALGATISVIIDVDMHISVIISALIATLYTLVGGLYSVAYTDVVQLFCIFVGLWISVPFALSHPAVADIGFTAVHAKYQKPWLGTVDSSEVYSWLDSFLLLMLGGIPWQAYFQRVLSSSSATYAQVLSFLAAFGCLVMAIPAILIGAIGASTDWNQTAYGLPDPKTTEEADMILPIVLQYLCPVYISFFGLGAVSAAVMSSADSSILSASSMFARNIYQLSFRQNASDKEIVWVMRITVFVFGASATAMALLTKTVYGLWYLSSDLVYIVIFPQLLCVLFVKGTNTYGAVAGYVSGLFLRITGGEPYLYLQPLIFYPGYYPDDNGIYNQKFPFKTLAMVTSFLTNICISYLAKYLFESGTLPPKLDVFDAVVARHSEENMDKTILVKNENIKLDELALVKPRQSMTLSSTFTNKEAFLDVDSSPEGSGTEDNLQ
Platelet DG rel – platelet dense granule release activity. human platelet-rich plasma, SFLLRN dense granule ATP release, luminescence. inhibition, %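 (compounds screened at 7.5 µM in platelet-rich plasma)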. hit rate 0.22% among 300,000;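 active means mean replicate score, as percent of positive control, at or above 50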
AI-2 QS mod – Vibrio harveyi AI-2 quorum sensing modulation | Vibrio harveyi JMH597 AI-2 luminescence/OD600 ratio, 9 h; stronger effect = lower value; strain lacks LuxN and CqsS sensors; 0 = neutral-control median | activity change, % at 7.5 µM | hit rate 0.4% among 300,000 | AID 2094; in the data active means activity change below about -75%, passing the limit was not always enough;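 further: luminescence divided by OD600 gain over 9 h not by final OD600 alone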
HIF act – HIF pathway transcriptional activation | activation, % at 7.5 µM (by protocol) | U2OS HRE-luciferase reporter, luminescence; normalized: DMSO 0%, desferrioxamine 100% | hit rate 0.32% among 300,000 | AID 1910;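 active means mean activation of at least 10% of the iron chelator positive control signal, with at least half of replicates also reaching 10%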
VLA-4 inh – inhibition in a human VLA-4 binding assay; P13612; VLA-4 expressing cells, ligand binding flow cytometry; inhibition, % (about 7 µM as worked out from the volumes in the protocol); hit rate 0.2% among 330,000; AID 2557; in the data active means inhibition above about 50%
CHT block – inhibits the human high affinity choline transporter; Q9GZV3; CHT-expressing cells, membrane potential dye, choline response; stronger effect = lower value; B-score at 10 µM; hit rate 0.86% among 310,000; AID 488975;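 active means B-score over 3 SD under the library average, and starting fluorescence ratio not unusually high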;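 further: choline stimulus applied at its EC90 after an EC20 pre-addition; B-score computed on integrated fluorescence ratio after choline addition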
CHT block conf – human CHT inhibition, confirmatory screen | AID 493221 | CHT-expressing cells, choline membrane potential dye; LV-to-AA substituted CHT, HEK293 cells | shares compounds with CHT block | hit rate 70% among 2,400 | CHT activity remaining % of control (stronger effect = lower value), % at 10 µM;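 active means choline transporter activity left, mean of duplicates at 10 µM, below buffer-only control mean minus 3 SD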;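 further: depolarization triggered by choline at its EC90 following an EC20 pre-addition; 0% = hemicholinium-3 full block and 100% = buffer-only control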
HEK293 MPD ctr – CHT inhibitor counter-screen hit in parental HEK293 cells. shares compounds with CHT block. membrane potential dye, choline response; active = decrease or increase beyond buffer ±3SD. membrane potential ratio readout (active if shifted either direction beyond buffer ±3SD; no single direction) at 10 µM. hit rate 4% among 2,400. AID 493222;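 further: parental cells lack the transporter so any hit is non-specific; ratio is peak minus trough fluorescence over baseline after EC90 choline challenge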
* hit, by the source's call; i = inactive; x = no result shown. Compounds with a hit are over-represented: about 2.2% of the library has one in this group of screens.

SMILES | CHT allo act | Platelet DG rel | AI-2 QS mod | HIF act | VLA-4 inh | CHT block | CHT block conf | HEK293 MPD ctr
COc1cccc(N2CCN(C(c3ccccn3)c3nnnn3C(C)(C)C)CC2)c1 (stereo not drawn) | i | -3 | 8 | 0 | 7 | -5* | i | i
COc1cccc(N2C(=NC(=O)CCC3CCCC3)SC3CS(=O)(=O)CC32)c1 (stereo not drawn) | i | 2 | 17 | 0 | 2 | i | x | x
O=C(NC1CCCCC1)N1CCN(c2ccccc2Cl)CC1 | i | -3 | 16 | 0 | 7 | i | x | x
Cc1ccc(Cl)cc1N1CCN(C(=O)CN(c2ccccc2)S(=O)(=O)N(C)C)CC1 | i | 1 | 15 | 0 | 12 | i | x | x
C=CC[C@H](CC(=O)NCCO)C(=O)N[C@H](COC(=O)[C@H](CC=C)CC(=O)OC(C)(C)C)Cc1c[nH]c2ccccc12 | x | x | x | x | 5 | x | x | x
Cc1ccnc(NS(=O)(=O)c2ccc(NC(=O)c3ccc(Cl)cc3[N+](=O)[O-])cc2)n1 | i | 4 | -2 | 0 | 2 | -5.5* | 51%* | i
O=C(NCc1ccccc1)c1nncc(-c2ccccc2)n1 | x | x | x | x | 7 | x | x | x
O=C1Nc2ccc(F)cc2C12Nc1ccccc1-c1nnc(SCc3ccccc3Cl)nc1O2 (stereo not drawn) | i | -8 | 8 | 0 | -6 | -6.1* | i | i
COc1cc(NC(=O)c2csc(-c3ccncc3)n2)cc(C(=O)Nc2cccc(C(F)(F)F)c2)c1 | i | -3 | 18 | 0 | 1 | -8.6* | 26%* | i
c1ccc(-c2c[n+]3c(n2-c2ccccc2)CCC3)cc1 | i | -2 | 11 | 0 | 21 | i | x | x
COc1cc2ncc(S(=O)(=O)c3ccccc3)c(N3CCCC(C)C3)c2cc1OC (stereo not drawn) | i | 2 | 19 | 0 | -27 | i | x | x
O=C(CCCSc1nnc(-c2cccs2)n1CC1CCCO1)c1ccccc1 (stereo not drawn) | i | 1 | 1 | 0 | 1 | -5.5* | i | -8.6*
CCS(=O)(=O)C1=NN2C(=N)/C(=C\c3ccc(OS(=O)(=O)c4ccccc4)cc3)C(=O)N=C2S1 | i | -8 | 25 | 1 | 1 | -8.7* | 42%* | i
Cc1cccc(OCC(=O)Nc2nc3ccc([N+](=O)[O-])cc3s2)c1 | i | 0 | -53 | x | 12 | i | x | x
CC(NC(=O)CCN1C(=O)c2ccccc2C1=O)c1ccc2c(c1)CCCC2 (stereo not drawn) | i | -3 | 22 | 0 | 3 | -5.4* | i | i
O=C(CNC(=O)c1nn(Cc2ccccc2)c(=O)c2ccccc12)Nc1ccc(F)c(F)c1F | x | x | x | x | 7 | x | x | x
O=C(COC(=O)c1ccc[n+]([O-])c1)Nc1cc([N+](=O)[O-])ccc1Cl | x | x | x | x | 9 | x | x | x
COc1ccc(CN2CCN(C(C)C)C(CCO)C2)cc1Cn1cccn1 (stereo not drawn) | i | 0 | 17 | 0 | 7 | -12* | 6.3%* | i
COc1ccc(C(C(=O)NC2CCCCC2)N(C(=O)CCl)c2ccc(Cl)cc2)cc1 (stereo not drawn) | i | 0 | 12 | 0 | 19 | i | x | x
C=Cn1cc[n+](CC(=O)c2ccc(-c3ccccc3)cc2)c1 | i | -6 | -1 | -32 | 4 | -6.7* | 60%* | i
CC(=O)N1CCN(C(=O)c2cccc(S(=O)(=O)N3CCN(c4ccccc4)CC3)c2)CC1 | x | x | x | x | -9 | x | x | x
O=C(NCCCn1ccnc1)/C(=C\c1ccc(Br)cc1)NC(=O)c1ccccc1 | i | -1 | 5 | 0 | -3 | -5* | 59%* | i
Cc1c(NC(=O)c2ccco2)c(=O)n(-c2ccccc2)n1C | i | -3 | 8 | 0 | -4 | i | x | x
CC(C)(C)OC(=O)NCCc1nnc(SCc2ccc(Cl)cc2)o1 | i | 3 | 34 | 0 | -5 | -6.1* | 65%* | i
O=C(Nc1cc([N+](=O)[O-])ccc1O)c1cccc([N+](=O)[O-])c1 | i | 2 | 33 | 0 | 5 | -5.4* | 10%* | i
CCCCNS(=O)(=O)c1ccc(NC(=O)Cc2ccccc2[N+](=O)[O-])cc1 | i | -1 | 24 | -1 | -10 | -6* | 43%* | i
